Source: PubChem
HEK293 tox: qHTS of GLP-1 Receptor Inverse Agonists: Cytotox Screen; HEK293 cAMP-luciferase reporter cells, luminescence, 24 h; Potency, µM (series often up to 38.3 µM), most hits filed as inhibitors; 410,000 tested, 0.13% active;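 note: loss of luciferase light is scored as toxicity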
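Here, cytotoxicity is scored as loss of luminescence. The MLSMR collection was tested on cells seeded in medium containing 10% Nu serum, with a 24 hr compound exposure preceded by 12 hours of culture.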
GLP-1R agonist: qHTS of GLP-1 Receptor Agonists; 380,000 tested, 0.007% active; Glucagon-like peptide 1 receptor (Homo sapiens), P43220; Potency, µM (series often up to 45.6 µM), usual class: activators; HEK293 GLP-1R CRE-luciferase, luminescence, 4-6 h; cells express a hypersensitive GLP-1R form
Target sequence (P43220 whole entry, looked up): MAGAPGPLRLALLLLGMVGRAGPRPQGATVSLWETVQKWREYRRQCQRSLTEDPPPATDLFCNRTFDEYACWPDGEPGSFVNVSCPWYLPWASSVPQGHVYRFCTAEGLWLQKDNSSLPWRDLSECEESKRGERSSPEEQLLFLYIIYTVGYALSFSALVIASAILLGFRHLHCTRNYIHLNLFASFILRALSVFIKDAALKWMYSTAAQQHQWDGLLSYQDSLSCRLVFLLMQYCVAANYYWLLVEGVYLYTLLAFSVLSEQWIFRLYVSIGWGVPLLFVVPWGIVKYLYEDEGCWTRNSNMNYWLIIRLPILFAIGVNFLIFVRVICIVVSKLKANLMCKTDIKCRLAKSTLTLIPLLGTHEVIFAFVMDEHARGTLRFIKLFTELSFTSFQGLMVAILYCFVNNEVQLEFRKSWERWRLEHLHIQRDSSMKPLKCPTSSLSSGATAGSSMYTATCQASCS
TRPML1 agonist: qHTS for Agonists of the Human Mucolipin Transient Receptor Potential 1 (TRPML1). TRPML1-expressing cells, Ca2+ dye fluorescence, FDSS. 410,000 tested, 0.12% active. activation, % (concentration not given with the values); in the data active = activation above about 50%; inconclusive = mostly about 30% to 49%
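Cells: TRPML1-DL, 1X Tet inducer, ~16 h at 37 degrees C/5% CO2. Dye: ABD Ca8 no-wash + quencher, 45-90 min RT. Read: 10 s baseline, compound add, 110 s agonist phase; 54-4 EC80 (4uM final), 110 s antagonist phase.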
GLP-1R inv ag: qHTS of GLP-1 Receptor Inverse Agonists (Inhibition Mode); HEK293 GLP-1R CRE-luciferase, luminescence, 24 h; GLP-1R form is constitutively active; Potency, µM (series often up to 38.3 µM), most hits filed as inhibitors; 410,000 tested, 1.6% active; AID 624417, 2012; note: nearly all actives have a fitted effect of over 55% in size
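HEK293 cells stably co-expressing a cAMP-responsive luciferase reporter and constitutively active GLP-1R were seeded, incubated 12 h, then exposed to compounds for 24 h at 37 C. Luminescence was read 12 min after detection reagent; inverse agonists lower signal.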
TRPML1 blocker: qHTS for Inhibitors of the Human Mucolipin Transient Receptor Potential 1 (TRPML1). TRPML1-inducible cells, Ca2+ dye fluorescence, FDSS; hits give low values; inhibition of EC80 agonist-evoked calcium signal. activity change, negative = inhibition, % (concentration not given with the values). 390,000 tested, 0.02% active; in the data active = activity change below about -50%; inconclusive = between about -30% and that limit;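 note: stimulus is agonist 54-4 at its EC80 concentration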
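TRPML1-DL cells, Tet-induced overnight (~16 h, 37 °C) at 1,500 cells/well, were loaded with Ca8 no-wash dye plus quencher for 45-90 min at room temperature. Compounds were pinned during FDSS kinetic reading; agonist 54-4 at EC80 (4 uM final) then added.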
A number is an active result. Sampled rows, rich in hits. Any-hit rate of the full collection: about 1.8%. Unless noted, calls come from the whole dose curve; as a rule, active = well fitted curve in the direction sought with a large enough effect; inconclusive = small, poorly fitted or top-dose-only effect, or another doubt; inactive = no such curve, though single readings can be large; an effect the other way counts as inactive or inconclusive.

Screening NNC(=O)c1cccc(COc2ccc3c(c2)CCC3)c1 returned HEK293 tox inactive, GLP-1R agonist inactive, TRPML1 agonist inactive, GLP-1R inv ag 1.12µM and TRPML1 blocker inactive.
CCn1cc2nc(SCc3ccc(F)cc3)n(CCc3ccccc3)c(=O)c2n1 was read as HEK293 tox inactive, TRPML1 agonist inactive, GLP-1R inv ag 7.94µM and TRPML1 blocker inactive.
For CCOc1ccc(C(=O)N2CCCC(c3nc(-c4ccc(C)o4)no3)C2)cc1 (configuration not stated) the results were HEK293 tox inactive, GLP-1R agonist inactive, TRPML1 agonist inactive, GLP-1R inv ag 11µM and TRPML1 blocker inactive.
Screening Cc1ccc(SC[C@H](Cc2ccccc2)N2CC[C@@H](C)CCC2=O)cc1 returned HEK293 tox inactive, GLP-1R agonist inactive, TRPML1 agonist inactive, GLP-1R inv ag 10µM and TRPML1 blocker inactive.
`CC(C)(C)OC(=O)N1CCC(c2c(C(=O)NCc3ccccn3)cnn2-c2ccccc2)CC1` gave HEK293 tox inactive, TRPML1 agonist inactive, GLP-1R inv ag inactive and TRPML1 blocker inactive.
Screening CC(C)NC(=O)CCC(=O)N1Cc2ccccc2Oc2ncccc21 returned HEK293 tox inactive, TRPML1 agonist inactive, GLP-1R inv ag inactive and TRPML1 blocker inactive.
Screening CC(=O)NC(Cc1c(F)c(F)c(F)c(F)c1F)C(=O)NCC(N)C(=O)c1ccccc1 (configuration not stated) returned TRPML1 agonist inactive.
Screening CCC1CC=CC2C1C(=O)N(Cc1ccccc1)C2c1cccc([N+](=O)[O-])c1 (configuration not stated) returned TRPML1 agonist inactive and TRPML1 blocker inactive.
Cc1sc(NC(=O)c2ccco2)c(CN2CCN(c3ccccc3)CC2)c1C was read as HEK293 tox inactive, GLP-1R agonist inactive, TRPML1 agonist inactive, GLP-1R inv ag inactive and TRPML1 blocker inactive.
`COc1ccccc1-n1cnc2cc(NCc3ccccn3)ccc21` gave HEK293 tox inconclusive, GLP-1R agonist inactive, TRPML1 agonist inactive, GLP-1R inv ag inactive and TRPML1 blocker -50.5.
Screening CC(C)N1CCCC(C)(C(=O)Nc2cccc(Oc3ccccc3)c2)C1 (configuration not stated) returned HEK293 tox inactive, GLP-1R agonist inconclusive, TRPML1 agonist inactive and GLP-1R inv ag inconclusive.
`Cc1ncoc1C(=O)N1CCc2c([nH]c3ccccc23)C1C1CCCCC1` (configuration not stated) gave HEK293 tox inactive, GLP-1R agonist inactive, TRPML1 agonist inactive, GLP-1R inv ag 10µM and TRPML1 blocker inactive.
Screening COc1ccc(C)cc1N(C)C(=O)c1sc2nc3n(c(=O)c2c1C)CCCCC3 returned HEK293 tox inactive, TRPML1 agonist inactive, GLP-1R inv ag inactive and TRPML1 blocker inactive.
For NCCCCC(NC(=O)C1CCCN1C(=O)C1CSSCC(N)C(=O)NC(Cc2ccccc2)C(=O)NC(Cc2ccccc2)C(=O)NC(CCC(N)=O)C(=O)NC(CC(N)=O)C(=O)N1)C(=O)NCC(N)=O (configuration not stated) the results were GLP-1R agonist inactive.
For COc1c(C)cc(Br)cc1C(=O)Nc1ccc(Cc2ccncc2)cc1 the results were HEK293 tox inactive, GLP-1R agonist inactive, TRPML1 agonist inactive, GLP-1R inv ag 10µM and TRPML1 blocker inactive.
Screening COc1ccc(CN(C)C(c2ccccc2)c2nnnn2-c2ccccc2C)c(OC)c1C (configuration not stated) returned HEK293 tox inactive, GLP-1R agonist inactive, TRPML1 agonist inactive, GLP-1R inv ag 10µM and TRPML1 blocker inactive.
Screening [NH-]CCC([O-])=NC(Cc1cnc[nH]1)C(=O)[O-].[Zn+2] (configuration not stated) returned GLP-1R agonist inactive.
`CCOC(=O)C1=C(CNCc2ccc(C)cc2)NC(=O)NC1c1ccc(OC)cc1` (configuration not stated) gave HEK293 tox inconclusive, GLP-1R agonist inactive, TRPML1 agonist inactive, GLP-1R inv ag 12.6µM and TRPML1 blocker inactive.
For CN1CCCC(C)(C(=O)Nc2cccc(Oc3ccccc3)c2)C1 (configuration not stated) the results were HEK293 tox inactive, GLP-1R agonist inactive, TRPML1 agonist inactive and GLP-1R inv ag 13µM.
CCCCN(Cc1ccccc1)S(=O)(=O)c1ccc2c(c1)CC(C)N2C(=O)CC (configuration not stated) was read as HEK293 tox inactive, GLP-1R agonist inactive, TRPML1 agonist inactive, GLP-1R inv ag inactive and TRPML1 blocker inactive.
Screening CCOC(=O)c1c(/N=C/N(C)C)sc(/C=N/Nc2ccccc2)c1-c1ccccc1 returned HEK293 tox inactive, GLP-1R agonist inactive, TRPML1 agonist inactive, GLP-1R inv ag inconclusive and TRPML1 blocker inactive.
Screening O=C(NC1CCCC1)C(c1ccccc1)N(Cc1ccc2c(c1)OCO2)C(=O)Cc1cccs1 (configuration not stated) returned HEK293 tox inactive, GLP-1R agonist inactive, TRPML1 agonist inactive, GLP-1R inv ag 10µM and TRPML1 blocker inactive.
Screening Cc1cccc(Oc2ccc(S(=O)(=O)N3CCCCC3)cc2N)c1 returned HEK293 tox inactive, GLP-1R agonist inactive, TRPML1 agonist inactive, GLP-1R inv ag 10µM and TRPML1 blocker inactive.
`Cc1cccc(OCc2nc(-c3ccccn3)n[nH]2)c1` gave HEK293 tox inconclusive, GLP-1R agonist inactive, TRPML1 agonist inactive, GLP-1R inv ag inconclusive and TRPML1 blocker inactive.
Screening Clc1ccc(-c2cc3ccccc3nc2N2CCCC2)cc1 returned HEK293 tox inactive, GLP-1R agonist inactive, TRPML1 agonist inactive, GLP-1R inv ag inconclusive and TRPML1 blocker inactive.
For O=C(c1ccc(S(=O)(=O)Cc2ccccc2Cl)c([N+](=O)[O-])c1)N1CCN(c2ccccn2)CC1 the results were HEK293 tox inactive, GLP-1R agonist inactive, TRPML1 agonist inactive, GLP-1R inv ag 10µM and TRPML1 blocker inactive.
For C/C(CC(=O)Nc1ccc(Cl)c(Cl)c1)=N\NC(N)=S the results were HEK293 tox inconclusive, GLP-1R agonist inactive, TRPML1 agonist inactive, GLP-1R inv ag 11.2µM and TRPML1 blocker inactive.
Screening CCN(CC)CCNC1=NCCn2c1cc1cc(OC)ccc12 returned HEK293 tox inactive, GLP-1R agonist inactive, TRPML1 agonist inactive, GLP-1R inv ag 2.82µM and TRPML1 blocker inactive.
Screening COc1ccc(C(O)(CCC(C)C)C(CN2CCOCC2)c2ccccc2)cc1 (configuration not stated) returned HEK293 tox inconclusive, GLP-1R agonist inactive and GLP-1R inv ag 10µM.
CC(O)CNc1nc2ccccc2n1-c1ncnc2sc3c(c12)CCC3 (configuration not stated) was read as HEK293 tox inconclusive, GLP-1R agonist inactive, TRPML1 agonist inactive, GLP-1R inv ag 10µM and TRPML1 blocker inactive.
